# In PubChem BioAssay (Tox21):
# A number with no mark means an inactive call. Records with an inconclusive call do not appear. Where a call stands in place of a potency, no number is given. Active and inactive are the calls of the source. Unless noted, the call rests on the fitted dose curve; in most records, active means well fitted curve in the direction sought with a large enough effect in the repeat runs; inconclusive means weak or mixed curves; inactive means no such curve, though single readings can be large; an effect the other way counts as inactive or inconclusive.
# Experiments:
# [1] = target: Thyrotropin receptor (Homo sapiens) (UniProt P16473); experiment: qHTS assay to identify small molecule antagonists of the thyroid stimulating hormone receptor (TSHR) signaling pathway (AID 1259385; calls by dose curve; further: nearly all actives have a fitted effect of over 20% in size)
# Thyrotropin receptor (Homo sapiens), sequence (P16473 whole entry, looked up): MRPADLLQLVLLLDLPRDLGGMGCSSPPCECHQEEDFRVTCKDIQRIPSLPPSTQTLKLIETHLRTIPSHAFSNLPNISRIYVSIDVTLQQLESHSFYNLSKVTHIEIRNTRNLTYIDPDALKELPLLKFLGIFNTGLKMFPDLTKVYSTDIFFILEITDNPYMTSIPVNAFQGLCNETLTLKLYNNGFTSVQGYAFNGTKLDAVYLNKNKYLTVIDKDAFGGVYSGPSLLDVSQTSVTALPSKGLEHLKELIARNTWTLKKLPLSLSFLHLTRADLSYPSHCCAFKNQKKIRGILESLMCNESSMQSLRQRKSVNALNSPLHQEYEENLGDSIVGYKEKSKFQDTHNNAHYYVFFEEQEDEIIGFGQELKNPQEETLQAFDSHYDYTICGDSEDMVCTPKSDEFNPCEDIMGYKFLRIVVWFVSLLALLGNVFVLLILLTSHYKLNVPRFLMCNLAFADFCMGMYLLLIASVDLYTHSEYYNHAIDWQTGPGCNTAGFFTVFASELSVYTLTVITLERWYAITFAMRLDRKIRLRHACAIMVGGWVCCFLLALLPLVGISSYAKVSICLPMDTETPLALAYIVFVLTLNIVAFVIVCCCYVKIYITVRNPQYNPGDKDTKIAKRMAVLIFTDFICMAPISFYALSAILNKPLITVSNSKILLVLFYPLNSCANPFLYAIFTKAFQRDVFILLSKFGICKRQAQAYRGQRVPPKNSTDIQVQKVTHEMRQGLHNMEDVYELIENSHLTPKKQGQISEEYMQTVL
# Method in brief: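 TSHR-HEK293 cells (800/well) plated 18 h, then compounds with Ro20-1724 and TSH at 1.5 ng/mL final, 30 min at room temperature. cAMP quantified by HTRF (cAMP-d2/anti-cAMP-cryptate, 1 h); 15 concentrations in triplicate.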
# [2] = qHTS assay to identify small molecule agonists of the estrogen receptor alpha (ER-alpha) signaling pathway in the presence of an antagonist - cell viability counter screen (AID 1259386);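 further: series mostly up to about 92 µM; cells exposed to compounds for 22 h at 37 °C before the viability read; nearly all actives have a fitted effect of over 30% in size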
# Method in brief: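 Steps: 5-day stripped-FBS culture; seed and incubate 24hr; add ICI-182,780 (10.0nM final); pin 15-point compound titration; incubate 22hr at 37C; add CellTiter-Fluor at 21hr; read fluorescence.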
# [3] = target: Progesterone receptor (Homo sapiens) (UniProt P06401); experiment: qHTS assay to identify small molecule agonists of the progesterone receptor (PR) signaling pathway (AID 1346784; calls by dose curve; further: nearly all actives have a fitted effect of over 30% in size; further: potency means the concentration at half of the fitted maximal effect)
# Progesterone receptor (Homo sapiens), sequence (P06401 whole entry, looked up): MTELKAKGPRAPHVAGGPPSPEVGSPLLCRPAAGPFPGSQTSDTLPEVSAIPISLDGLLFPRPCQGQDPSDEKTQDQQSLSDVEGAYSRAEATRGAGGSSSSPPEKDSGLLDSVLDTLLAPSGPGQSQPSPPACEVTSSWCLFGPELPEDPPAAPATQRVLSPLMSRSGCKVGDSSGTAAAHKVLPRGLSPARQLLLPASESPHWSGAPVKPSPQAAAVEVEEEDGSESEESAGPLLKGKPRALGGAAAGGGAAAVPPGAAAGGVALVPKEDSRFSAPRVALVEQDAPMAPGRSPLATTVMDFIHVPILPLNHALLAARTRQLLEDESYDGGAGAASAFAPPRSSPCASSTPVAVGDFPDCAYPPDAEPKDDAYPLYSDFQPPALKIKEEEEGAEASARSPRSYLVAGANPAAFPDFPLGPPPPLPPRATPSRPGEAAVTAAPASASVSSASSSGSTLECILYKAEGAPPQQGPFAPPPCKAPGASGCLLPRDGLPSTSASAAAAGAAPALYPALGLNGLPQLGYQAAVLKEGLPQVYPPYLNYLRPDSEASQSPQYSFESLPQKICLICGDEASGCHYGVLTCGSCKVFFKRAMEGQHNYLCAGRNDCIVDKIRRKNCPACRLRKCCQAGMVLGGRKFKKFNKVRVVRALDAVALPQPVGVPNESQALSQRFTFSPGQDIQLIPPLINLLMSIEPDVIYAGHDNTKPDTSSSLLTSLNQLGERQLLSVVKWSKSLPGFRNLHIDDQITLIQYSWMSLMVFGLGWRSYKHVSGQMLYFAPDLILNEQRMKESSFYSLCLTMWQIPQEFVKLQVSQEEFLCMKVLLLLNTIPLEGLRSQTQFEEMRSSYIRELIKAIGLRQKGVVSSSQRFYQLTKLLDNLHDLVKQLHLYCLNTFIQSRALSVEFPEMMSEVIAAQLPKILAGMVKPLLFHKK
# Method in brief: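 PR-UAS-bla HEK 293T cells carrying a UAS-driven beta-lactamase reporter were seeded in medium with 2% charcoal-stripped FBS, preincubated 6 hr at 37C, then exposed to compounds in DMSO for 16 hr; agonism was read by LiveBLAzer B/G FRET fluorescence.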
# [4] = target: Progesterone receptor (Homo sapiens) (UniProt P06401); experiment: qHTS assay to identify small molecule antagonists of the progesterone receptor (PR) signaling pathway (AID 1346795; active means well fitted inhibition curve with a large enough effect in the signal ratio in the repeat runs, not every such curve was filed as active; the % refers to the signal ratio)
# Method in brief: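 PR-UAS-bla HEK293T cells carrying a UAS-driven beta-lactamase reporter were plated in medium with 2% charcoal-stripped FBS and rested 6 hr at 37C. Compounds were added with 1 nM R5020 (final) for 16 hr, then FRET substrate loaded 2 hr at room temperature.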
# [5] = qHTS assay to identify small molecule antagonists of the progesterone receptor (PR) signaling pathway - cell viability counter screen (AID 1346798); further: series mostly up to about 92 µM; nearly all actives have a fitted effect of over 50% in size
# Method in brief: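 PR-UAS-bla HEK293T cells in medium with 2% charcoal-stripped FBS were treated with compounds plus R5020 for 16 hr at 37C. Cell viability was then read by CellTiter-Glo luminescence after 30 min at room temperature in the same wells.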
# [6] = qHTS assay to identify small molecule agonists of the progesterone receptor (PR) signaling pathway - cell viability counter screen (AID 1346799; calls by dose curve; further: nearly all actives have a fitted effect of over 45% in size)
# Method in brief: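 PR-UAS-bla HEK293T cells, 3,000 per well in medium with 2% charcoal-stripped FBS, were preincubated 6 hr at 37C, then exposed to compounds for 16 hr; viability was read as CellTiter-Glo luminescence after 30 min at room temperature.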
# [7] = qHTS assay to identify small molecule antagonists of the TGF-beta/Smad signaling pathway - cell viability counter screen (AID 1346824); further: nearly all actives have a fitted effect of over 50% in size
# Method in brief: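 SBE-bla HEK 293T cells, incubated overnight, then compound plus 0.25 ng/mL TGF-beta1 (stock added) for 5 hr at 37 C. Viability was read in the same wells by CellTiter-Glo luminescence after 30 min at room temperature.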
# [8] = qHTS assay to identify small molecule agonists of the TGF-beta/Smad signaling pathway - cell viability counter screen (AID 1346829); further: top concentration of the series differs between compounds; nearly all actives have a fitted effect of over 45% in size
# Method in brief: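 Cytotoxicity counter screen: CellTiter-Glo luminescence (30 min, room temperature) measured in the SBE-bla HEK 293T reporter wells after 5 hr compound treatment at 37 C and the 2 hr substrate step.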
# [9] = qHTS assay to identify small molecule agonists of the TGF-beta/Smad signaling pathway (AID 1346859; active means well fitted activation curve with a large enough effect in the signal ratio in the repeat runs, not every such curve was filed as active; the % refers to the signal ratio; further: series mostly up to about 77 µM)
# Method in brief: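 HEK 293T cells stably carrying a beta-lactamase reporter driven by the Smad binding element were seeded overnight, exposed to DMSO-dissolved compounds for 5 hr at 37 C, 5% CO2, then loaded with FRET substrate for 2 hr at room temperature.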
# [10] = target: Thyrotropin-releasing hormone receptor (Homo sapiens) (UniProt P34981); experiment: qHTS assay to identify small molecule antagonists of the thyrotropin-releasing hormone receptor (TRHR) signaling pathway (AID 1346877; active means well fitted inhibition curve with a large enough effect in the repeat runs, not every such curve was filed as active; further: series mostly up to about 51 µM)
# Thyrotropin-releasing hormone receptor (Homo sapiens), sequence (P34981 whole entry, looked up): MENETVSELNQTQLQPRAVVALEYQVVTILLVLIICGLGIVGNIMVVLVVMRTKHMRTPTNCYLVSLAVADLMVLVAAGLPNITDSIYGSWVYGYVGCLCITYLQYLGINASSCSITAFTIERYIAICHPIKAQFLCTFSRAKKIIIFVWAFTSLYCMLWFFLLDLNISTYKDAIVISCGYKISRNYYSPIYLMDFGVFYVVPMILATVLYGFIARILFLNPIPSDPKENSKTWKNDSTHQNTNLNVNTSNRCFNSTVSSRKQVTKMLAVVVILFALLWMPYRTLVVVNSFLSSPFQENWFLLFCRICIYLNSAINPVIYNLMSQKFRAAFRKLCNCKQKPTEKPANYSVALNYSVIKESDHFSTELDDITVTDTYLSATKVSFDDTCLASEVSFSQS
# Method in brief: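 Human TRHR in HEK293 cells; inhibition of the intracellular calcium rise triggered by 1 nM TRH was followed by fluorescence over 3 min. Compounds were run at 15 concentrations, three replicates each.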
# [11] = target: Thyrotropin-releasing hormone receptor (Homo sapiens) (UniProt P34981); experiment: qHTS assay to identify small molecule agonists of the thyrotropin-releasing hormone receptor (TRHR) signaling pathway (AID 1346891; calls by dose curve; further: series mostly up to about 58 µM)
# Method in brief: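 TRHR-expressing HEK293 cells were plated 18 h at 37 °C/5% CO2, loaded with calcium dye 2 h at 37 °C, then given compound in DMSO; fluorescence was read kinetically for 3 min at 1 s intervals.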
# [12] = Human pregnane X receptor (PXR) small molecule agonists, qHTS cell viability counter screen (AID 1346977); further: nearly all actives have a fitted effect of over 50% in size
# Method in brief: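 PXR-Luc HepG2 cells in medium with 5% charcoal-stripped FBS were pre-incubated 5hr, then exposed to compounds for 24hr at 37C. Viability was read in the same wells by CellTiter-Fluor fluorescence, reagent added after 23hr with a 1hr incubation.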
# [13] = Caspase-3/7 induction in HepG2 cells by small molecules, qHTS assay (AID 1346978); further: nearly all actives have a fitted effect of over 15% in size
# Method in brief: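 Wild-type HepG2 cells, 2,000/well, settled 5 hr at 37 C and 5% CO2, then compound-treated for 17 hr; caspase-3/7 activity read by luminescent Caspase-Glo 3/7 after 30 min at room temperature.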
# [14] = Caspase-3/7 induction in HepG2 cells by small molecules, qHTS cell viability counter screen (AID 1346981); further: series mostly up to about 92 µM; nearly all actives have a fitted effect of over 30% in size
# Method in brief: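 The parent HepG2 line is plated at 2,000 cells per well and rested 5 hr before compound pinning from DMSO stocks. Following a 16-hr treatment at 37 C, a fluorogenic live-cell substrate (CellTiter-Fluor) reports viability after 1 hr.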
# [15] = target: Nuclear receptor subfamily 1 group I member 2 (Homo sapiens) (UniProt O75469); experiment: Human pregnane X receptor (PXR) small molecule agonists, qHTS assay (AID 1346982); further: nearly all actives have a fitted effect of over 35% in size; further: potency means the concentration at half of the fitted maximal effect
# Nuclear receptor subfamily 1 group I member 2 (Homo sapiens), sequence (O75469 whole entry, looked up): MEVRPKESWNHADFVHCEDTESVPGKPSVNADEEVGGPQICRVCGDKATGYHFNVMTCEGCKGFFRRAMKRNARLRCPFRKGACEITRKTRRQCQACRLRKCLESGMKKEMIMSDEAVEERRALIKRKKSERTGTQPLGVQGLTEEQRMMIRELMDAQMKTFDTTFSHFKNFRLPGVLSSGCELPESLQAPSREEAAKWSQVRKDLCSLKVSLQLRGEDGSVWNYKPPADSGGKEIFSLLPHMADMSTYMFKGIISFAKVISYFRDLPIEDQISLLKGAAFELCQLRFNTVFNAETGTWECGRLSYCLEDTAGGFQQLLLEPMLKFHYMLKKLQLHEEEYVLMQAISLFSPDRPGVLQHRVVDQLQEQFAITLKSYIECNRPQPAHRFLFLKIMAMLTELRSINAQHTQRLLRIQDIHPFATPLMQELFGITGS
# Method in brief: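 After plating in 5% charcoal-stripped FBS and a 5 hr rest, PXR-Luc HepG2 cells received compounds in DMSO. Following 24 hr at 37 C, ONE-Glo was added and light output read.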
# [16] = Caspase-3/7 induction in CHO-K1 cells by small molecules, qHTS cell viability counter screen (AID 1346979); further: nearly all actives have a fitted effect of over 35% in size
# Method in brief: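 Wild-type CHO-K1 cells were seeded at 1,500 per well, rested 5hr at 37 C, then exposed to compounds in DMSO. After 16hr, CellTiter-Fluor reagent was added and fluorescence read 1hr later as the viability measure.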
# [17] = Caspase-3/7 induction in CHO-K1 cells by small molecules, qHTS assay (AID 1346980); further: nearly all actives have a fitted effect of over 15% in size
# Method in brief: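 Wild-type CHO-K1 cells exposed to compounds for 17hr at 37 C, 5% CO2. Caspase-3/7 activity then measured by Caspase-Glo 3/7 luminescence after 30min at room temperature.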
# [18] = target: Nuclear receptor subfamily 1 group I member 2 (Rattus norvegicus) (UniProt Q9R1A7); experiment: Rat pregnane X receptor (rPXR) activation by small molecules, qHTS assay (AID 1346983); details: rPXR luciferase reporter cells, One-Glo luminescence, 24 h; stronger effect = higher value; further: nearly all actives have a fitted effect of over 20% in size
# Nuclear receptor subfamily 1 group I member 2 (Rattus norvegicus), sequence (Q9R1A7 whole entry, looked up): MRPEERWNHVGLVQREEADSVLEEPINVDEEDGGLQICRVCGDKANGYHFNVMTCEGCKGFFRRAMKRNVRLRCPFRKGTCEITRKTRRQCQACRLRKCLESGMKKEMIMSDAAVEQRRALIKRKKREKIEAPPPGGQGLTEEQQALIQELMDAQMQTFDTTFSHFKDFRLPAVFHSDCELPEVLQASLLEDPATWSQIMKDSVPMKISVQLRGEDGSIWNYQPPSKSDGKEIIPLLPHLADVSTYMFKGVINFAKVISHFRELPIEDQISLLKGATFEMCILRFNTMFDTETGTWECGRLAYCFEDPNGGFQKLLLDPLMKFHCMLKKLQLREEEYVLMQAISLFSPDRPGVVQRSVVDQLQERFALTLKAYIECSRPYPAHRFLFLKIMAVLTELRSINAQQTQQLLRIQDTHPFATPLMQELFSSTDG
# Method in brief: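 Cell-based rPXR activation assay: rPXR cells, 2,000 per well, rested 5hr at 37 C, then exposed to compounds in DMSO for 24 hr at 37 C. Luciferase activity read by One-Glo luminescence after 30 min at room temperature.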
# [19] = target: Nuclear receptor subfamily 1 group I member 2 (Homo sapiens) (UniProt O75469); experiment: CYP3A4 induction through human pregnane X receptor (PXR) by small molecules, qHTS assay (AID 1346984); further: nearly all actives have a fitted effect of over 40% in size
# Method in brief: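 Human PXR activation is tracked via CYP3A4 promoter-luciferase in DPX-2 (HepG2) cells. Compounds treat cells for 24hr at 37C, and luminescence is read after One-Glo.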
# [20] = target: Nuclear receptor subfamily 1 group I member 2 (Homo sapiens) (UniProt O75469); experiment: Human pregnane X receptor (PXR) activation by small molecules, qHTS assay (AID 1346985); further: nearly all actives have a fitted effect of over 40% in size
# Method in brief: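 DPX-2 cells (HepG2 co-transfected with a PXR response element and a CYP3A4-promoter luciferase construct) were seeded at 2,000 per well, rested 5 hr at 37C, then exposed to DMSO-dissolved compounds for 24 hr. Activation was read as luciferase luminescence.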
Structure (SMILES),outcome [1],Potency [2],Potency [3],Potency [4],Potency [5],Potency [6],outcome [7],Potency [8],outcome [9],Potency [10],outcome [11],Potency [12],outcome [13],Potency [14],Potency [15],Potency [16],outcome [17],max activation [18] [%],Potency [19],Potency [20]
O=C(Cl)C(Cl)Cl,inactive,inactive,inactive,inactive,inactive,inactive,inactive,inactive,inactive,inactive,inactive,inactive,inactive,inactive,,,,,,
CCOC(=O)N(C)N=O,inactive,inactive,inactive,inactive,inactive,inactive,inactive,,inactive,inactive,inactive,inactive,inactive,inactive,inactive,,,,,
C(COCC1CO1)OCC1CO1 (configuration not stated),inactive,inactive,inactive,inactive,inactive,inactive,,inactive,inactive,inactive,inactive,inactive,inactive,inactive,48.6 µM (active),inactive,inactive,,,
O=c1[nH]oc2c1CCNC2,inactive,inactive,inactive,inactive,inactive,inactive,inactive,inactive,inactive,,,inactive,inactive,inactive,inactive,,inactive,,,
CN(C)CCN(C)C,inactive,inactive,27.2 µM (active),inactive,inactive,,inactive,inactive,inactive,inactive,inactive,inactive,inactive,inactive,inactive,inactive,inactive,,,
C#CCOC(=O)/C=C(C)/C=C/CC(C)CCCC(C)C (configuration not stated),inactive,inactive,inactive,inactive,inactive,inactive,inactive,inactive,inactive,inactive,inactive,inactive,inactive,inactive,inactive,,,,,
NC(=O)CS(=O)C(c1ccccc1)c1ccccc1 (configuration not stated),inactive,inactive,inactive,inactive,inactive,,inactive,,inactive,inactive,inactive,inactive,inactive,inactive,inactive,inactive,inactive,-0.488,inactive,inactive
CCOC(=O)CCl,inactive,inactive,inactive,inactive,inactive,,inactive,,inactive,,,inactive,inactive,inactive,,,inactive,,,
CC(Cl)(Cl)Cl,inactive,inactive,inactive,inactive,inactive,,inactive,inactive,inactive,inactive,inactive,inactive,inactive,inactive,,,inactive,,,
C[C@@H](N)[C@@H](O)c1ccccc1,inactive,inactive,inactive,inactive,inactive,,inactive,inactive,inactive,inactive,inactive,inactive,inactive,inactive,inactive,inactive,inactive,-1.4,inactive,inactive
N#CN=C1SCCN1Cc1ccc(Cl)nc1,inactive,inactive,inactive,inactive,inactive,,inactive,inactive,inactive,inactive,inactive,inactive,inactive,inactive,,inactive,,,,
O=C(Cl)CCl,inactive,inactive,inactive,inactive,inactive,,inactive,inactive,inactive,inactive,inactive,inactive,inactive,inactive,,,inactive,,,
CCOC(=O)Nc1cccc(OC(=O)Nc2ccccc2)c1,inactive,inactive,inactive,inactive,inactive,,inactive,,inactive,inactive,inactive,inactive,inactive,inactive,30.6 µM (active),inactive,inactive,,,
CC1NCCOC1c1ccccc1 (configuration not stated),inactive,inactive,inactive,inactive,inactive,,inactive,inactive,inactive,inactive,inactive,inactive,inactive,inactive,inactive,,inactive,-1.57,inactive,inactive
